# In PubChem BioAssay (NCI):
# Compounds without any hit were thinned out: in the full panel of roughly 83,000, 20% have a hit.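 Percent growth is the endpoint: 0 to 100 indicates growth inhibition (40 means 60% inhibition), 0 means no net growth, and negative values indicate cell death.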 A number with no mark means an inactive call. Calls of active or inactive are those of the source.
# System: TK-10 renal
# Assay: NCI-60 one-dose screen, 48 h (100 = growth as untreated, 0 = no growth, -100 = all killed)
# Settings: 10 µM unless noted
# Experimental: Growth inhibition of the TK-10 human tumor cell line is measured as a screen for anti-cancer activity. Cells are grown in 96 well plates and exposed to the test compound for 48 hours. Compounds are tested at a single concentration, which is 10^-5 M for most compounds. The reported endpoint is percent growth (GI% or GIPRCNT), where numbers from 0 - 100% represent growth inhibition, and numbers from -100% - 0 represent cell death. For example, a value of 40 represents 60% growth inhibition. A value of 0 means no net growth occurred over the course of the experiment. A value of -40 indicates 40% of cells at the beginning of the experiment died by the end of the experiment. A value of -100 means all cells are dead at the end of the experiment.
# NCI-60 Human Tumor Cell Lines Screen was performed using the standard one-dose NCI protocol, which is described in more detail at https://dtp.cancer.gov/discovery_development/nci-60/default.htm.
# Compounds with GIPRCNT values below 10 were considered active. Activity score was based on GIPRCNT using the following formula: […]
# Score is 0 for GIPRCNT values of 100 or above, 50 for GIPRCNT values of 0, and 100 for GIPRCNT values of -100.
row,Compound,growth
1,Oc1ccc(N=Nc2ccc(N=Nc3ccccc3)cc2)cc1,48.5%
2,COC(=O)C(N)CC(C)C (stereo not given),90.6%
3,COc1ccc(C(O)(c2ccccc2)C(C(=O)O)c2ccccc2)cc1 (stereo not given),105%
4,O=C1C=C(OCC=C(C(F)(F)F)C(F)(F)F)c2ccccc2C1=O,53.5%
5,CCC(C)(C)c1ccc(OCCCCCCN2CCNCC2)cc1,90.4%
6,COc1cc(CCNc2cnc3cc(N)cc(N)c3n2)cc(OC)c1,116%
7,COc1ccc(Cn2cc3c(c2-c2ccccc2)CCc2cnoc2-3)cc1OC,70.4%
8,O=c1oc2ccc3ccccc3c2cc1-c1ccnc2[nH]c(=S)[nH]c(=O)c12,143%
9,COc1ccc(-c2nc(N)n(C(=S)Nc3ccccc3)n2)cc1,113%
10,Cc1nc2c(nnn2-c2ccccc2)c2nc(-c3ccccc3)oc(=O)c12,104%
11,CCOC(=O)C1=NN(c2ccccc2)C2=NC(=O)/C(=C\c3cn(-c4ccccc4)nc3-c3cc4ccccc4o3)C(=O)N12,161%
12,Cc1ccc(S(=O)(=O)N/N=C2\CC3CCC2C3)cc1 (stereo not given),122%
13,COc1ccccc1C(=O)Nc1cccc(-c2cc(=O)c3c(OC)c(OC)c(OC)cc3o2)c1,53.4%
14,O=C(CN1C(=O)NC(c2ccccc2)(c2ccccc2)C1=O)c1ccc(N2CCCC2)cc1,98.4%
15,Nc1nc(-c2cccc(Br)c2)cc(-c2cc3ccccc3oc2=O)n1,74.8%
16,CCCCCCNC(=O)Oc1ccc(/C(=C(/C)Cc2ccc(OC)cc2)c2ccc(OCCN(C)C)cc2)cc1,71.5%
17,COC(=O)c1ccc2[nH]c(O)c(C(=Nc3ccc(N(C)C(=O)CN4CCN(C)CC4)cc3)c3ccc(OC)cc3)c2c1,27.6%
18,COc1ccc(-c2nc(SCC(C)C)nc(Nc3ccc(C)cc3)c2C#N)cc1,43.3%
19,CCCCCCCCCCCCOC(=N)N(C)C,94%
20,COc1ccccc1Cn1cc2c(c1)-c1oncc1CC2,65.6%

row,Compound,growth
1,COc1ccc(C2CC(=O)c3c(O)cc(OC4OC(COC5OC(C)C(O)C(O)C5O)C(O)C(O)C4O)cc3O2)cc1O (stereo not given),110%
2,C=C(C)C(C(=O)OCC)(C(=O)OCC)C(C)C,113%
3,N#CCCCCCCCCCCC#N,92.4%
4,O=C1/C(=C\c2cn(-c3nc(N4CCOCC4)nc(N4CCOCC4)n3)c3ccccc23)c2ccccc2N1c1c(Cl)cccc1Cl,60%
5,CC(=O)C(CO)C(=O)Nc1ccccc1 (stereo not given),109%
6,COc1cc(-c2nn(-c3ccc(NC(=O)Nc4ccc(Cl)c(Cl)c4)cc3)cc2-c2ccncc2)ccc1Cl,-12.6% (active)
7,CCC(C)CC(N)O (stereo not given),99%
8,O=C(O)/C(Br)=C/c1c[nH]c2ccc(Br)cc12,117%
9,COc1ccc(/C=C(/C(=O)N2CCN(c3ccc(C)cc3)CC2)c2cc(OC)c(OC)c(OC)c2)cc1N,76.7%
10,[N-]=[N+]=Nc1ncc(-c2ccc(C(F)(F)F)cc2)c(NC2CCCCCC2)n1,45.3% [100 µM]
11,CC(O)CN(CC(C)O)N(CC(C)O)CC(C)O (stereo not given),99.3%
12,O=C(NCCCl)Nc1nccnc1OCc1ccc(F)cc1,138%
13,O=C(Nc1cccc(Cn2c(=O)[nH]c3ccc(Oc4ncccn4)cc3c2=O)c1)c1cc(Cl)cc(Cl)c1,71.5%
14,COc1nc(OC)nc(-c2cc(C(=O)c3ccc(Br)cc3)n3cc(C)cc(C)c23)n1,82.1%
15,COc1cc2ncnc(-n3ncc4cc(NC(=O)Nc5ccc(Cl)c(C)c5)ccc43)c2cc1OC,95.9%
16,COc1ccc2oc(=O)cc(CN3C(=O)S/C(=C\c4ccc(Cl)cc4)C3=O)c2c1,108%
17,CC[n+]1c(C)ccc2cc(C)ccc21,98.1%
18,COc1cc(NC(C)CCCN)c2nccc(C)c2c1OC (stereo not given),114%
19,O=c1c2c(c3ccccc3n1-c1ccccc1)NC(=S)NC2c1ccccc1 (stereo not given),226%
20,Cc1nnc(/N=C2\NC(=O)/C(=C/C=C/c3ccccc3)S2)s1,70.3%
